# Records with an inconclusive call do not appear. Calls of active or inactive are those of the source. Calls follow the shape of the full dose curve.
# Assay: VSV-G qHTS counterscreen for inhibitors of SARS-S pseudo-typed particle cell entry
# Conditions: VSV-G pseudotyped particle entry counterscreen, luciferase; series mostly up to 57.1 µM
row,SMILES,Potency
1,CC[C@@]1(O)C(=O)OCc2c1cc1n(c2=O)Cc2c-1nc1ccccc1c2/C=N/OC(C)(C)C,0.0764 µM (active)
2,NCCNc1ccc(NCCN)c2c1C(=O)c1ccncc1C2=O,3.41 µM (active)
3,O=C(Nc1ccc(Cl)cc1)Nc1ccc(Cl)c(C(F)(F)F)c1,9.61 µM (active)
4,CC(C)(C)c1ccc(C(=O)CCCN2CCC(OC(c3ccccc3)c3ccccc3)CC2)cc1,27.1 µM (active)
5,C=C1c2c(Cl)ccc(O)c2C(O)=C2C(=O)[C@@]3(O)C(O)=C(C(N)=O)C(=O)[C@@H](N(C)C)[C@@H]3[C@@H](O)[C@H]12,15.2 µM (active)
6,Cc1oncc1C(=O)Nc1ccc(C(F)(F)F)cc1,inactive
7,Cc1cc(-n2c(=O)[nH]c(=O)n(C)c2=O)ccc1Oc1ccc(S(=O)(=O)C(F)(F)F)cc1,19.2 µM (active)
8,Cc1nnc2n1-c1sc(CCc3ccc(CC(C)C)cc3)cc1C(c1ccccc1Cl)=NC2C (stereo not given),27.1 µM (active)
9,Cc1c(N)nc(C(CC(N)=O)NCC(N)C(N)=O)nc1C(=O)NC(C(=O)NC(C)C(O)C(C)C(=O)NC(C(=O)NCCc1nc(-c2nc(C(=O)NCCCN[C@@H](C)c3ccccc3)cs2)cs1)C(C)O)C(O[C@@H]1O[C@@H](CO)[C@@H](O)[C@H](O)[C@@H]1O[C@H]1O[C@H](CO)[C@@H](O)[C@H](OC(N)=O)[C@@H]1O)c1cnc[nH]1 (stereo not given in full),0.304 µM (active)
10,COc1ccc2cc1Oc1ccc(cc1)C[C@H]1c3c(cc4c(c3Oc3cc5c(cc3OC)CCN(C)[C@@H]5C2)OCO4)CCN1C,21.5 µM (active)

# — PubChem BioAssay AID1494158 (National Center for Advancing Translational Sciences (NCATS), 2020)
